Screen size: about 310,000 compounds; about 14,000 (4.5%) showed an effect of 50% or more. The effect is printed as a negative number. This excerpt belongs to a sample that is enriched for strong results.
What follows are compounds tested against human ether-à-go-go-related gene (hERG) potassium channel (human, UniProt Q12809) (assay: primary screen, population patch clamp on CHO cells stably expressing hERG; higher = less effect of the substance).
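Also: peak tail current of the secondary pulse compared with the same well before compound.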

human ether-à-go-go-related gene (hERG) potassium channel, sequence (Q12809 whole entry, looked up): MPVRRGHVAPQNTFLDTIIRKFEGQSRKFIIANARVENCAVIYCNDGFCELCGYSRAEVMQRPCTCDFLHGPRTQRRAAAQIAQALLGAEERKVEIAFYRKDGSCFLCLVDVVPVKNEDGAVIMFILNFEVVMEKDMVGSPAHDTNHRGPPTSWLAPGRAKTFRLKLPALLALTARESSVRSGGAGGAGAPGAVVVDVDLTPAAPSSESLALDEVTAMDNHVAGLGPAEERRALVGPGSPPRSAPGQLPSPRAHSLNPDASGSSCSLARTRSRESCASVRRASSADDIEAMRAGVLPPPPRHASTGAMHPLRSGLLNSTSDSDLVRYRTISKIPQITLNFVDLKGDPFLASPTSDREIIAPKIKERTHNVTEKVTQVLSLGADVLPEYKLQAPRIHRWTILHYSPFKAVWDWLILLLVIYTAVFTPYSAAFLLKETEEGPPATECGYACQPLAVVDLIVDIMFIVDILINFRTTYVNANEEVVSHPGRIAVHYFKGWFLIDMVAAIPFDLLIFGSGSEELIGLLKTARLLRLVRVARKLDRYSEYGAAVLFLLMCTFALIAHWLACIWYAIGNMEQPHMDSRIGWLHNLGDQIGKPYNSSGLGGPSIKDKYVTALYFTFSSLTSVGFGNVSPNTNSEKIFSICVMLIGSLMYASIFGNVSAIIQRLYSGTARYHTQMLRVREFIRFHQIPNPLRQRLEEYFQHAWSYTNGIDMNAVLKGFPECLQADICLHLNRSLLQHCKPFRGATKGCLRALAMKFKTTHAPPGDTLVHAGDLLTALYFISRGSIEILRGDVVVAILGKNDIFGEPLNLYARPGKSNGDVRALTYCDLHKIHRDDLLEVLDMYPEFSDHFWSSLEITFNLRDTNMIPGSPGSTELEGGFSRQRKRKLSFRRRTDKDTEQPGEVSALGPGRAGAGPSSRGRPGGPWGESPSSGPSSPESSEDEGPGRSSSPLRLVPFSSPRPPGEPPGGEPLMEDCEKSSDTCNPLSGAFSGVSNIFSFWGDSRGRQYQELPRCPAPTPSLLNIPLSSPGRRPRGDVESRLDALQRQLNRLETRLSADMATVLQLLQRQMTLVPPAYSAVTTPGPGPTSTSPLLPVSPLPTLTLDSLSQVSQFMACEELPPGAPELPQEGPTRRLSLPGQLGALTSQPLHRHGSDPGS

| Structure (SMILES) | hERG current change (%, negative = inhibition) at 10uM |
| --- | --- |
| CC(=O)Nc1ccc(OS(=O)(=O)c2ccc(Cl)cc2)cc1 | -24.5% |
| O=C(C1CCCN(c2nnc(-n3cccc3)s2)C1)N1CCN(c2ccccc2)CC1 (centres unmarked) | -47% |
| CC1CCN(C(=O)COc2cccc3c2CCN(Cc2ccccc2)C3=O)CC1 | -36% |
| CCOC(=O)C1CCCN(C(=O)c2cnn3c(C(F)F)cc(-c4ccc(C)cc4)nc23)C1 (centres unmarked) | -38.4% |
| Cc1nn2c(NCCN(C)C)c3c(nc2c1-c1ccccc1)CCC3 | -26.7% |
| Cc1ccc2nc(C)cc(Nc3ccc4c(c3)OCCO4)c2c1.Cl | -58.2% |
| C=CCOc1cccc(C2C(C(=O)c3ccc(C)o3)=C(O)C(=O)N2c2nccs2)c1 (centres unmarked) | 7.99% |
| O=C(CCc1nc2ccccc2c(=O)[nH]1)N1CCN(C/C=C/c2ccccc2)CC1 | -42.4% |
| C#Cc1ccc(CN2CCN(CCCc3ccccc3)C(CCO)C2)cc1 (centres unmarked) | -69.8% |
| CC(C)C(=O)Nc1ccc(NC(=O)CCc2ccccc2)cn1 | 18.4% |
| CC(C)c1ccc2c(c1)C(N1CCNCC1)Cc1ccc(F)cc1S2.O.O=C(O)/C=C\C(=O)O (centres unmarked) | 5.51% |
| O=C(COC(=O)c1nc(Cl)ccc1Cl)Nc1ccc2c(c1)OCO2 | -3.62% |
| Cc1cccc(NC(=O)CSc2nc(=O)n(CCCN3CCOCC3)c3c2CCCC3)c1 | -42.4% |
| Cc1ccc(-c2nc(CN3CCCCC3c3cccc(F)c3)c(C)o2)o1 (centres unmarked) | 44.7% |
| O=C(NCc1nnc2c3ccccc3c(-c3ccccc3)nn12)c1ccc(Cl)cc1 | -52.4% |
| CCCCC1=CC2=CC(=O)C(C)(OC(=O)CC)C(=O)C2=CN1CCc1ccc(Br)cc1 (centres unmarked) | -58.9% |
| O=C(CN1CCN(S(=O)(=O)c2ccccc2F)CC1)Nc1ccccc1C(=O)c1ccccc1 | -22.8% |
| CCn1c(SCC(=O)NCc2ccccc2)nc2ccccc2c1=O | -11.6% |
| C=CCOc1nc2c(c(=O)n(C)c(=O)n2C)n1Cc1ccccc1Cl | -6.73% |
| CC(C)CCNC(=O)CCCc1ccccc1 | 14.5% |
| O=[N+]([O-])c1ccc(N2CCN(Cc3ccc4c(c3)OCO4)CC2)nc1 | -54.4% |
| O=C(O)C(=O)O.O=[N+]([O-])c1cccc(CN2CCN(Cc3ccc(Br)cc3)CC2)c1 | -72.4% |
| CCCC(c1nnnn1CCc1ccccc1)N1CCN(C2CCCC2)CC1 (centres unmarked) | -48.9% |
| CCCCCCc1cc2cc(-c3nnc(-c4ccccc4)o3)c(=O)oc2cc1O | 5.15% |

| Structure (SMILES) | hERG current change (%, negative = inhibition) at 10uM |
| --- | --- |
| Cc1ccc2nc(/C(C#N)=C\c3ccc(Oc4ccc([N+](=O)[O-])cn4)cc3)[nH]c2c1 | 1.61% |
| CCOc1cc2[nH]c(=S)n(CCC(=O)NCc3ccco3)c(=O)c2cc1OCC | 23.6% |
| COc1ccc(F)cc1C(=O)C1CCCN(Cc2cnc(C)s2)C1 (centres unmarked) | -21% |
| Cc1ccc(CN2CCN(Cc3cnn(-c4ccc(Cl)cc4)c3)CC2CCO)o1 (centres unmarked) | -69.8% |
| COc1ccc(C(=O)NC(=S)Nc2cccc3nc(C)ccc23)cc1OC | 8.45% |
| Oc1ccc(Cl)cc1C1=NNC(c2cccs2)C1 (centres unmarked) | 9.76% |
| O=S(=O)(Nc1ccccn1)c1ccc(Br)cc1 | -2.97% |
| COc1ccc(C2C(C(=O)N3CCC(C(N)=O)CC3)CC(=O)N2c2ccc(OC)cc2)cc1 (centres unmarked) | -1.19% |
| O=C(NCC1(N2CCCCC2)CCCCC1)c1cccc(NS(=O)(=O)c2ccccc2)c1 | -64.4% |
| COc1ccc(CN2CCCC(CNC(=O)c3ccc(F)cc3)C2)c(F)c1 (centres unmarked) | -75.4% |
| Cl.O=C(CCN1CCOCC1)c1ccc(Br)cc1 | 25.2% |
| Nc1nc2ccccc2n1CCOc1ccc(F)cc1 | -67.9% |
| CCOC(=O)c1ccc(S(=O)(=O)NCCN(CC)CC)cc1.Cl | 11.4% |
| CC(=O)c1cccc(S(=O)(=O)N2CCC(c3nc4ccccc4[nH]3)CC2)c1 | -56.6% |
| CCN(CCO)Cc1cn[nH]c1-c1ccc(C)c(C)c1 | 9.28% |
| CCN(CC)C(=S)NC(=O)Cc1ccccc1 | 16.1% |
| COc1cc(OC)cc(OC(=O)C2CCN(C(=O)c3ccc(F)cc3)CC2)c1 | -7.47% |
| COc1cccc(NC(=O)c2nnn(CC(=O)Nc3cc(C)cc(C)c3)c2N)c1 | 13.5% |
| CSc1nnc(Cn2c(=O)sc3ccccc32)n1-c1cccc(Cl)c1 | -37.9% |
| COc1ccc(-c2nn(-c3ccccc3)cc2C(=O)NCC2CCCO2)cc1 (centres unmarked) | -0.557% |
| NC(=O)c1ccc(Cn2c(C(=O)c3ccc(Cl)cc3)c3ccccc3[n+]2[O-])cc1 | -9.74% |
| CCCN1CCC(N2CCN(c3ccc([N+](=O)[O-])cc3)CC2)CC1 | -74.3% |
| Cc1ccccc1CN(c1ccc(C(=O)N/N=C/c2ccc(OCC(N)=O)cc2)cc1)S(C)(=O)=O | 5.85% |
| COc1cccc(C(=O)NC23CC4CC(CC(C4)C2)C3)c1 | 2.17% |

| Structure (SMILES) | hERG current change (%, negative = inhibition) at 10uM |
| --- | --- |
| COc1ccccc1CC(=O)NC1CCCc2ccccc21 (centres unmarked) | -32.8% |
| Cc1ccc2c(CN3CCN(Cc4ccccc4)CC3)cc(=O)oc2c1C | -55.3% |
| CCOc1ccc(CNC(=O)CCSCc2ccccc2F)cc1OC | 5.18% |
| CN1CCc2c(sc3c2C(=O)NC(/C=C\c2ccccc2)N3)C1 (centres unmarked) | -58.6% |
| CC(C)C[C@@H](CSc1ccccc1)N1CCN(C)CCC1=O | -16% |
| CCn1c(CNC(=O)c2cccc(C)c2)nnc1SCC(=O)Nc1nnc(C)s1 | 15.4% |
| Cc1ccc2nc(N3C(=O)C(O)=C(C(=O)c4ccco4)C3c3ccc(C)o3)sc2c1.O=C(O)C(=O)O (centres unmarked) | 1.65% |
| C/C(=N/Nc1ccccc1[N+](=O)[O-])c1ccc([N+](=O)[O-])cc1 | 5.07% |
| OCC1(Cc2ccccc2)CCCN(Cc2c[nH]c3ccccc23)C1 (centres unmarked) | -27% |
| CCC(O)C1CCN(Cc2cn(-c3ccc(OC)cc3)nc2-c2cccc(F)c2)CC1 (centres unmarked) | -75.3% |
| Cc1c(C(=O)Nc2ccc(S(=O)(=O)Nc3ncccn3)cc2)oc2ccc(Cl)cc12 | -17.4% |
| Cc1ccc(-c2nnc3n2N=C(c2ccccc2)CS3)cc1 | 3.15% |
| O=C1OC(/C=C/c2ccccc2)=NC/1=C\c1cccnc1 | 19.4% |
| COc1ccc(C(=O)NC2CC2)cc1OC1CCN(Cc2cnn(C)c2C)CC1 | -27.2% |
| CCOC(=O)c1[nH]cnc1C(=O)N[C@@H](C)c1ccccc1 | -5.33% |
| CCC(=O)Nc1sc2c(c1C(=O)OC)CCN(Cc1ccccc1)C2.Cl | -62.9% |
| CCC(C)NC(=O)CN(c1ccc(Cl)c(Cl)c1)S(C)(=O)=O (centres unmarked) | 3.62% |
| Cc1sc2ncnc(NCCN3CCOCC3)c2c1C.O=C(O)C(=O)O | -22.4% |
| O=C(c1ccc(Cl)cc1[N+](=O)[O-])N1CCN(c2ccccn2)CC1 | -34% |
| O=C(NCc1cccnc1)c1ccc(-c2cc3ccccc3oc2=O)cc1 | 4.65% |
| CCN(CC)CCNCC(=O)Nc1ccc(Oc2ccccc2)cc1 | -70.5% |
| O=C(N/N=C/c1ccco1)c1cc(-c2cccc3ccccc23)n[nH]1 | 7.01% |
| O=[N+]([O-])c1cccc(C(=NCc2ccccc2)NO)c1 | 15.9% |
| CCN(CC(=O)Nc1ccc(OC)cc1)C(=O)CSCC(=O)Nc1ccc(C)cc1 | -23.5% |

| Structure (SMILES) | hERG current change (%, negative = inhibition) at 10uM |
| --- | --- |
| COc1ccc(S(=O)(=O)N2CCN(CCOc3ccc(Br)cc3)CC2)cc1OC | -12.8% |
| Cc1cc(N)c2ccccc2n1 | 7.4% |
| CSc1ccc(-c2nc(CN3CCCCC3c3cccnc3)c(C)o2)cc1 (centres unmarked) | -19.8% |
| CCOC(=O)CCN(Cc1ccccc1)S(=O)(=O)c1csc(C(N)=O)c1 | -22.4% |
| CCNC(=O)C(=O)Nc1ccc([N+](=O)[O-])cc1 | 2.37% |
| O=C(CCS(=O)(=O)c1cc(Br)cc2c1N(C(=O)C1CC1)CC2)NCC1CCCO1 (centres unmarked) | 10.8% |
| Cc1cc(Nc2ccccc2C(=O)O)n(-c2ccc([N+](=O)[O-])cc2)n1 | 4.19% |
| COc1ccc(C2/C=C\CN(C(=O)C3CCCCC3)CC(=O)N2Cc2ccc(F)cc2)cc1 (centres unmarked) | -10.1% |
| Cc1ccc(-c2nc(CSCC(=O)NCCN3CCN(Cc4ccccc4)CC3)c(C)o2)cc1 | -65.2% |
| COc1cc(NC(=O)c2cnc(N)s2)cc(C(=O)Nc2cccc(C(F)(F)F)c2)c1 | -26% |
| c1ccc(Cn2nnc3cnccc32)cc1 | 2.3% |
| CCOC(=O)N1CCN(C(=O)c2ccc(CS(=O)(=O)c3ccc(OC)cc3)o2)CC1 | -16% |
| O=C(Nc1cccc(S(=O)(=O)N2CCCC2)c1)c1cccc(OC(F)F)c1 | -56.4% |
| Cn1c(SCC(=O)Nc2ccc(F)cc2)nnc1-c1cccnc1 | -11.5% |
| CCO[C@H]1OC(C(=O)Nc2ccccc2)=C[C@@H](c2cn(C(C)=O)c3ccccc23)[C@@H]1CCCO | -62.5% |
| COc1ccc(N2CCN(Cc3nc(-c4ccccc4)no3)CC2)cc1 | 8.23% |
| C=CCOc1ccc(CN(C)CC(O)COc2cccc3ccccc23)cc1 (centres unmarked) | -23.2% |
| Cc1cc(Br)cc(C)c1NC(=O)c1ccc(C#N)cc1F | -21.2% |
| Cc1nc2sc3c(c2c(=O)[nH]1)CCC3 | 12.1% |
| Cc1cccc(NS(=O)(=O)c2ccc(C)c(C(=O)NCC(c3ccccc3)N(C)C)c2)c1 (centres unmarked) | -14.2% |
| COc1cc(OC)cc(C(=O)N2CCC(C(=O)Nc3ccc4c(c3)OCCO4)CC2)c1 | 2.48% |
| Cc1ccc(NC(=O)c2cnn(-c3ccccc3)c2NC(=O)c2ccco2)cc1 | 2.02% |
| COc1ccc(C(=O)NC(Cc2c[nH]c3ccccc23)C(=O)O)cc1 (centres unmarked) | 12.4% |

Reference: article PMC4336329 (PLoS ONE, 2015)
